Data taken from PubChem BioAssay AID1159580 (chemical genetic matrix, 2015).
Values joined by “and” are separate entries in the source; they are usually repeats but may differ in a detail not shown here. Equal entries are not always repeated. The campaign covered roughly 5,500 compounds. About 2,000 (36%) were called active. Roughly 18% stayed inconclusive and do not appear here. Cut-off read from the data, not from the text of the source: active = normalized growth mostly below about 0.91 (no sharp cut-off); inconclusive = no clear call, values can overlap the other calls; inactive = mostly above about 0.92. The list shows a part of the results.

Assay: chemical genetic growth profiling, strain panel (AID 1159580);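 note: tested at 20 µM; growth read once vehicle control cultures reached saturation at 30 °C; 1 = growth at the plate median or of vehicle wells; lower values mean less growth of the strain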
Conditions: S. cerevisiae deletion strains, growth OD

Measured: normalized growth

CCOC(=O)C1C(C=C(C)C)C1(C)C (stereo unspecified)
inactive: locus YAL013W, strain DEP1, stronger effect = lower value 0.998 | locus YAL021C, strain ccr4, stronger effect = lower value 0.989 | locus YAL026C, strain drs2, stronger effect = lower value 1.01 | locus YAL030W, strain snc1, stronger effect = lower value 1 | locus YBL061C, strain skt5, stronger effect = lower value 1.01 | locus YBR009C, strain hhf1, stronger effect = lower value 0.998 | locus YBR021W, strain FUR4, stronger effect = lower value 0.979 | locus YBR023C, strain chs3, stronger effect = lower value 1 | locus YBR171W, strain sec66, stronger effect = lower value 1 | locus YBR229C, strain ROT2, stronger effect = lower value 1 | locus YBR231C, strain swc5, stronger effect = lower value 0.995 | locus YBR279W, strain paf1, stronger effect = lower value 1 | locus YCL011C, strain gbp2, stronger effect = lower value 0.992 | locus YCL016C, strain dcc1, stronger effect = lower value 1.01 | locus YCL029C, strain bik1, stronger effect = lower value 1.02 | locus YCL061C, strain MRC1, stronger effect = lower value 0.996 | locus YCL069W, strain vba3, stronger effect = lower value 1 | locus YCR088W, strain abp1, stronger effect = lower value 1 | locus YDL005C, strain med2, stronger effect = lower value 0.991 | locus YDL035C, strain GPR1, stronger effect = lower value 1.01 | locus YDL040C, strain nat1, stronger effect = lower value 1.02 | locus YDL074C, strain BRE1, stronger effect = lower value 1.03 | locus YDL101C, strain DUN1, stronger effect = lower value 1 | locus YDL185W, strain tfp1, stronger effect = lower value 1.02 | locus YDL192W, strain arf1, stronger effect = lower value 1 | locus YDR001C, strain nth1, stronger effect = lower value 1 | locus YDR069C, strain doa4, stronger effect = lower value 1 | locus YDR101C, strain arx1, stronger effect = lower value 1.01 | locus YDR137W, strain rgp1, stronger effect = lower value 1.01 | locus YDR159W, strain sac3, stronger effect = lower value 0.939 | locus YDR162C, strain NBP2, stronger effect = lower value 1.01 | locus YDR195W, strain ref2 0.99 | locus YDR297W, strain sur2, stronger effect = lower value 0.991 | locus YDR318W, strain mcm21, stronger effect = lower value 1.01 | locus YDR334W, strain swr1, stronger effect = lower value 1.01 | locus YDR335W, strain msn5, stronger effect = lower value 1 | locus YDR388W, stronger effect = lower value 1.01 | locus YDR392W, strain spt3, stronger effect = lower value 0.876 | locus YDR502C, strain sam2, stronger effect = lower value 1.01 | locus YEL003W, strain gim4, stronger effect = lower value 1.02 | locus YEL037C, strain rad23, stronger effect = lower value 1 | locus YEL061C, strain CIN8 (second series), stronger effect = lower value 1.01 | locus YEL061C, strain CIN8, stronger effect = lower value 1 | locus YER015W, strain faa2, stronger effect = lower value 1 | locus YER016W, strain bim1, stronger effect = lower value 0.978 | locus YER110C, stronger effect = lower value 1.02 | locus YER111C, strain swi4, stronger effect = lower value 0.997 | locus YER155C, strain BEM2 (second series), stronger effect = lower value 0.981 | locus YER155C, strain BEM2, stronger effect = lower value 1 | locus YER167W, strain BCK2, stronger effect = lower value 0.998 | locus YFR010W, strain ubp6, stronger effect = lower value 1 | locus YGL078C, strain dbp3, stronger effect = lower value 1 | locus YGL086W, strain mad1, stronger effect = lower value 1.01 | locus YGL167C, strain pmr1, stronger effect = lower value 1 | locus YGL173C, strain kem1, stronger effect = lower value 1 | locus YGL227W, strain vid30, stronger effect = lower value 1 | locus YGL240W, strain doc1, stronger effect = lower value 0.97 | locus YGL248W, strain PDE1, stronger effect = lower value 1.01 | locus YGL253W, strain hxk2, stronger effect = lower value 1.02 | locus YGR078C, strain PAC10, stronger effect = lower value 1.01 | locus YGR135W, strain pre9, stronger effect = lower value 0.993 | locus YGR252W, strain gcn5, stronger effect = lower value 0.982 | locus YHR013C, strain ard1, stronger effect = lower value 1 | locus YHR027C, strain rpn1, stronger effect = lower value 1 | locus YHR030C, strain SLT2, stronger effect = lower value 1 and 1.04 | locus YHR079C, strain IRE1 (second series), stronger effect = lower value 1 | locus YHR079C, strain IRE1, stronger effect = lower value 1.04 | locus YHR094C, strain hxt1, stronger effect = lower value 1.01 | locus YHR129C, strain ARP1, stronger effect = lower value 1 | locus YHR142W, strain chs7, stronger effect = lower value 1.01 | locus YHR200W, strain rpn10, stronger effect = lower value 1.02 | locus YIL066C, strain RNR3, stronger effect = lower value 0.996 | locus YIL073C, strain SPO22, stronger effect = lower value 1.06 | locus YIL125W, strain kgd1, stronger effect = lower value 1.01 | locus YIR030C, strain dcg1, stronger effect = lower value 1.01 | locus YJL092W, strain hpr5, stronger effect = lower value 1 | locus YJL095W, strain BCK1 (second series), stronger effect = lower value 1.02 | locus YJL095W, strain BCK1, stronger effect = lower value 1 and 1.02 | locus YJL115W, strain asf1, stronger effect = lower value 0.999 | locus YJL129C, strain trk1, stronger effect = lower value 0.984 | locus YJL134W, strain LCB3, stronger effect = lower value 1 | locus YJL154C, strain vps35, stronger effect = lower value 1 | locus YJL164C, strain tpk1, stronger effect = lower value 0.989 | locus YJL166W, strain qcr8, stronger effect = lower value 0.996 | locus YJL168C, strain set2, stronger effect = lower value 1.01 | locus YJL187C, strain SWE1 (second series), stronger effect = lower value 1 | locus YJR043C, strain POL32, stronger effect = lower value 0.988 | locus YJR066W, strain TOR1, stronger effect = lower value 0.991 | locus YKL009W, strain mrt4, stronger effect = lower value 1.06 | locus YKL068W, stronger effect = lower value 1.01 | locus YKL085W, strain MDH1 (second series), stronger effect = lower value 1.01 | locus YKL085W, strain MDH1, stronger effect = lower value 1.01 | locus YKL160W, strain elf1, stronger effect = lower value 1.01 | locus YKL190W, strain CNB1, stronger effect = lower value 0.983 | locus YKR001C, strain vps1, stronger effect = lower value 1.04 | locus YKR026C, strain gcn3, stronger effect = lower value 1 | locus YKR091W, strain srl3, stronger effect = lower value 0.997 | locus YLL001W, strain dnm1, stronger effect = lower value 0.978 | locus YLL026W, stronger effect = lower value 1.01 | locus YLL041C, strain sdh2, stronger effect = lower value 1.01 | locus YLR027C, strain aat2, stronger effect = lower value 0.982 | locus YLR039C, strain RIC1, stronger effect = lower value 1.01 | locus YLR058C, strain SHM2, stronger effect = lower value 1 | locus YLR102C, strain apc9, stronger effect = lower value 1.01 | locus YLR113W, strain HOG1, stronger effect = lower value 1.04 | locus YLR221C, strain rsa3, stronger effect = lower value 1.01 | locus YLR258W, strain gsy2, stronger effect = lower value 1.01 | locus YLR262C, strain YPT6 (second series), stronger effect = lower value 1.01 | locus YLR262C, strain YPT6, stronger effect = lower value 1.02 | locus YLR268W, strain sec22, stronger effect = lower value 1.03 | locus YLR320W, strain mms22, stronger effect = lower value 0.976 | locus YLR330W, strain CHS5, stronger effect = lower value 1.03 | locus YLR342W, strain FKS1 (second series), stronger effect = lower value 0.98 | locus YLR342W, strain FKS1, stronger effect = lower value 1 | locus YLR357W, strain rsc2, stronger effect = lower value 0.925 | locus YLR370C, strain arc18, stronger effect = lower value 1.02 | locus YLR371W, strain rom2, stronger effect = lower value 1.01 | locus YLR384C, strain iki3, stronger effect = lower value 0.995 | locus YLR418C, strain cdc73, stronger effect = lower value 1.02 | locus YML016C, strain PPZ1, stronger effect = lower value 1.01 | locus YML032C, strain rad52, stronger effect = lower value 1 | locus YML120C, strain ndi1, stronger effect = lower value 0.994 | locus YML124C, strain tub3, stronger effect = lower value 1 | locus YMR058W, strain fet3, stronger effect = lower value 1 | locus YMR078C, strain ctf18, stronger effect = lower value 1 | locus YMR125W, strain sto1, stronger effect = lower value 0.983 | locus YMR129W, stronger effect = lower value 1 | locus YMR205C, strain PFK2, stronger effect = lower value 0.995 | locus YMR223W, strain ubp8, stronger effect = lower value 0.992 | locus YMR231W, strain pep5, stronger effect = lower value 0.999 | locus YMR307W, strain GAS1, stronger effect = lower value 1.02 | locus YNL067W, strain RPL9B, stronger effect = lower value 1 | locus YNL071W, strain lat1, stronger effect = lower value 1.01 | locus YNL183C, strain NPR1, stronger effect = lower value 0.981 | locus YNL209W, strain ssb2, stronger effect = lower value 0.99 | locus YNL233W, strain BNI4, stronger effect = lower value 1 | locus YNL248C, strain rpa49, stronger effect = lower value 0.95 | locus YNL250W, strain rad50, stronger effect = lower value 1.02 | locus YNL271C, strain bni1, stronger effect = lower value 1.02 | locus YNL298W, strain CLA4, stronger effect = lower value 1.01 | locus YNL307C, strain MCK1, stronger effect = lower value 1.02 | locus YNL322C, strain KRE1 (second series), stronger effect = lower value 0.969 | locus YNR049C, strain mso1, stronger effect = lower value 1 | locus YNR052C, strain pop2, stronger effect = lower value 1.01 | locus YOL012C, strain htz1 0.867 | locus YOL147C, strain pex11, stronger effect = lower value 1.01 | locus YOR001W, strain rrp6, stronger effect = lower value 0.981 | locus YOR061W, strain CKA2, stronger effect = lower value 1 | locus YOR069W, strain VPS5, stronger effect = lower value 1 | locus YOR070C, strain gyp1, stronger effect = lower value 0.996 | locus YOR080W, strain dia2, stronger effect = lower value 0.991 | locus YOR083W, strain WHI5, stronger effect = lower value 0.937 | locus YOR106W, strain vam3, stronger effect = lower value 1 | locus YOR136W, strain idh2, stronger effect = lower value 1.02 | locus YOR144C, strain elg1, stronger effect = lower value 1.01 | locus YOR184W, strain ser1, stronger effect = lower value 1.01 | locus YOR231W, strain MKK1, stronger effect = lower value 1.03 | locus YOR265W, strain rbl2, stronger effect = lower value 1.01 | locus YOR270C, strain vph1, stronger effect = lower value 1.03 | locus YOR290C, strain snf2, stronger effect = lower value 1.01 | locus YOR316C, strain cot1, stronger effect = lower value 1.01 | locus YPL051W, strain arl3, stronger effect = lower value 1 | locus YPL078C, strain atp4, stronger effect = lower value 0.991 | locus YPL106C, strain sse1, stronger effect = lower value 0.963 | locus YPL240C, strain hsp82, stronger effect = lower value 0.998 | locus YPL256C, strain CLN2, stronger effect = lower value 1.02 | locus YPR119W, strain clb2, stronger effect = lower value 1.01 | locus YPR141C, strain kar3, stronger effect = lower value 1.01 | locus YPR163C, strain tif3, stronger effect = lower value 1.01 | locus YPR167C, strain met16, stronger effect = lower value 1.03 | strain wtn01, stronger effect = lower value 1.02
